The whole screen tested about 48,000 compounds, of which about 13,000 (27%) showed an effect of 50% or more. The list shows a part of the results.
test system: Wolbachia pipientis; test: Anti-Wolbachia Cell-Based Screen; assay type: functional; set-up: scale not given: in the data most compounds retested in dose-response had high values; details: 5 µM

Row | Structure (SMILES) | Percent Effect [%]
1 | CCS(=O)(=O)c1ccc2oc([C@H]3CCN(Cc4ccncc4)C3)nc2c1 | -3.63
2 | Clc1cccc(OCCCN2CCOC(Cn3cncn3)C2)c1 (stereo not given) | 125.7
3 | CCOC(=O)c1nc(COc2c(C)occc2=O)no1 | 107.7
4 | Cc1nc(C)c(CN2CCC(N(C)Cc3nnc(C4CC4)o3)C2)s1 (stereo not given) | 83.42
5 | CC(=O)Nc1cc(F)c(S(=O)(=O)N(C)CC2CCC2)c(F)c1 | 32.27
6 | CN(C)CC1(O)CCN(Cc2cnc3c(-c4ccccc4)cnn3c2)C1 (stereo not given) | -5.196
7 | COCC(c1ccccn1)N(C)C(=O)c1cc(-c2ccc(O)cc2)n[nH]1 (stereo not given) | -10.51
8 | COc1cc(C)ccc1OCC(=O)NS(=O)(=O)c1ccc(Br)s1 | 133.3
9 | CC(Oc1ccc(F)c(F)c1)C(=O)N(CC(N)=O)C1CCCC1 (stereo not given) | 5.493
10 | COCc1ncn2c1CN(C(=O)Nc1cccc(OC)c1)CC2 | 106.3
11 | CCc1nc(NS(=O)(=O)c2ccc(C)cc2Cl)no1 | -7.333
12 | O=C(NCCC(=O)N1CCCCCCC1)c1ccoc1 | 130.7
13 | Cc1noc([C@@]23CCO[C@@H]2CCN(C(=O)c2c(C)noc2C)C3)n1 | -5.968
14 | O=C(NC1CCN(CC2CC2)C1)c1ccc(N2CCC(O)CC2)cc1 (stereo not given) | -2.601
15 | CC(C)Nc1ncccc1C(=O)NCc1cnc(N(C)C)n1C | 23.22
16 | COc1ccc(CN2C[C@H]3CN(Cc4ccncc4)C(=O)[C@H]3C2)cc1.O=C(O)C(F)(F)F.O=C(O)C(F)(F)F | -3.011
17 | Cc1nc(CC(=O)N2CCCN(c3ccc(F)cc3)CC2)cs1 | 6.987
18 | Cn1cc(CN2CCC(F)(F)C3(CCN(c4cccc(F)c4)C3)C2)cn1 (stereo not given) | 120.4
19 | Cc1cnc(CN2CCN(c3ccnc(-c4ccccc4)n3)CC2)cn1 | 144.2
20 | CSCc1ccc(CNCCN2CCOCC2)o1 | -4.251
21 | CNS(=O)(=O)c1ccc(CNC(=O)c2cc(-c3ccccn3)no2)cc1 | -10.88
22 | CC(CN1CCCC1=O)NC(=O)c1cc(-c2cccc(Cl)c2)no1 (stereo not given) | -44.82
23 | NC(=O)C1Cc2ccccc2CN1CCC(=O)N1CCc2ccccc21 (stereo not given) | -4.733
24 | COc1ccc(CN2CCC3(CCN(c4cccnc4)C3=O)C2)cc1.O=C(O)C(F)(F)F.O=C(O)C(F)(F)F (stereo not given) | -2.008
25 | Cc1[nH]c2ccccc2c1-c1ccnc(N[C@@H](C)CO)n1 | 114.9
26 | Cc1n[nH]c(C)c1Sc1ccccc1NC(=O)N1CCN(C)CC1 | 1.27
27 | CC(=O)N1CCC(c2nccnc2Oc2ccccc2)CC1 | -11.76

Row | Structure (SMILES) | Percent Effect [%]
28 | Cc1nn(C)c(N(C)C)c1CNCc1cccc(Cl)c1 | 10.47
29 | Cc1ccccc1C(CC(=O)NCc1n[nH]c(N)n1)c1ccccc1 (stereo not given) | -7.585
30 | Cn1cc(-c2ncc3c(c2C(=O)O)CCN(CC2CC2)C3)cn1.O=C(O)C(F)(F)F.O=C(O)C(F)(F)F | 86.35
31 | CN1CCN(C(=O)CCCc2ccccn2)c2ccc(F)cc21 | -53.44
32 | Cc1cc(-c2nn3c(C4CCC4)nnc3s2)on1 | 155.9
33 | CCC(CCN)n1ccc(C(F)(F)F)n1 (stereo not given) | 101
34 | CC(C)n1cc(CN2CCCN(C(=O)c3cccnc3O)CC2)cn1 | -1.686
35 | CC(C)N1CCCn2nc(C(=O)NCCc3ccccn3)cc2C1 | -11.55
36 | COc1ccc(-n2c(SCC(=O)O)nnc2-c2cn[nH]c2)cc1 | -10.86
37 | CCC(C)N(C)S(=O)(=O)c1ccc(CCNC(C)=O)s1 (stereo not given) | 12.12
38 | Cc1nnsc1CN1CC[C@@](O)(C2CCC2)[C@H](C)C1 | -20.69
39 | CC(C)N1CCN2C(=O)N(C3CCCCC3)C[C@H]2C1 | 0.5796
40 | O=C(c1cnccn1)N1CC[C@H]2[C@H]1CCN2S(=O)(=O)C1CC1 | -1.574
41 | O=C1NCCN(C(=O)c2cn3ccsc3n2)C1Cc1ccccc1 (stereo not given) | -8.073
42 | Cc1n[nH]c(C)c1Sc1ccccc1NC(=O)N1CCOCC1 | -5.626
43 | Cn1ccnc1CN1C[C@H]2CN(S(=O)(=O)c3ccccc3)CCN2C1=O | 0.6101
44 | Cc1nnc(NCC(c2cccs2)N2CCCC2)c(C#N)c1C (stereo not given) | 15.53
45 | Cc1cc(C2CCCN(C(=O)CCc3cscn3)C2)n[nH]1 (stereo not given) | 93.55
46 | COCc1ccc(C(=O)N2CCCN(C(=O)OCC(C)C)CC2)cc1 | 6.896
47 | COC(=O)C(C)(C)NC(=O)C1CC(=O)N(C)C1 (stereo not given) | -1.781
48 | CCn1nc(C)c2ncnc(N(C)C)c21 | 100.5
49 | CCC(CNC(=O)NC1CCN(C)CC1)Oc1ccccc1Cl (stereo not given) | 5.674
50 | N#CCCN(C(=O)COC1CCCC1)C1CC1 | -11.78
51 | COc1ccccc1Oc1ncccc1CNC(=O)C(O)C(F)(F)F (stereo not given) | -1.797
52 | COC[C@H]1CN(CC2CC2)C(=O)[C@@H]2CCN(Cc3ccoc3)CC[C@H]12.O=C(O)C(F)(F)F | -27.64
53 | CCn1ncc(Cn2cc(Cl)c(N)n2)c1C | 0.6319
54 | Cc1nn(C)cc1-c1ccnc(N2CCN(c3ccccc3)C(=O)C2)n1 | -10.97

Row | Structure (SMILES) | Percent Effect [%]
55 | O=C(CC1CC1)N[C@@H]1CN(c2ncccn2)C[C@@H]2CCCO[C@@H]21.O=C(O)C(F)(F)F | -2.682
56 | O=C1CCCN1C1CCCN(CCOc2ccc(F)cc2)C1 (stereo not given) | -5.922
57 | O=C(NCCNc1cc(-n2cccc2)ncn1)c1cccs1 | 19.24
58 | Cc1cc(C(F)(F)F)c2c(C3CCN(S(=O)(=O)N(C)C)CC3)noc2n1 | -7.595
59 | CCCS(=O)(=O)N1C[C@@H](Oc2ncccc2F)[C@H]2OCCC[C@H]21.O=C(O)C(F)(F)F | 117.2
60 | COCCCC(=O)Nc1cc(Cl)c(Cl)cn1 | -20.73
61 | Cc1occc1C(=O)N1CCCN(Cc2ncc(Cl)n2C)CC1 | 3.419
62 | Cc1c(C2CCCN(C(=O)Cc3ccccn3)C2)n2c(nc1=O)CCC2.Cl (stereo not given) | -12.52
63 | NC(=O)C1CN(c2ncnc3c2Cc2ccccc2OC3)CCO1 (stereo not given) | -2.361
64 | NC(=O)COc1cccc(CN2CCCC2c2ccc[nH]2)c1 (stereo not given) | 11.28
65 | CCn1cc(CN2CCC(c3[nH]ncc3S(C)(=O)=O)C2)cn1 (stereo not given) | 105.5
66 | CC(NC(=O)c1cc2n(n1)CCCN(C(C)C)C2)c1cn2ccsc2n1 (stereo not given) | 13.56
67 | c1ccc(C2CCCN2C2CSCCSC2)nc1 (stereo not given) | 20.29
68 | Cc1noc(Cl)c1CC(=O)N1CCCC(n2cccn2)C1 (stereo not given) | -0.9782
69 | O=C(c1ncoc1-c1ccco1)N1CCCN(c2ncccn2)CC1 | -13.17
70 | Cc1nnc([C@H]2C[C@H]3OCC[C@H]3N(S(=O)(=O)N(C)C)C2)o1 | -11.67
71 | CCOC(=O)CN1C(=O)CN(S(C)(=O)=O)CCC(OC)c2ccccc21 (stereo not given) | 83.87
72 | CC(C)S(=O)(=O)NCC1CCCN(C(=O)c2ccc3c(c2)CCC3)C1 (stereo not given) | -10.39
73 | CC(O)CCn1ccc2[nH]c(=O)c(C#N)cc2c1=O (stereo not given) | -44.58
74 | O=C(NCC(O)c1cccc(F)c1)C1CCN(C(=O)C2CCC2)CC1 (stereo not given) | -0.7968
75 | CCOc1ccc(Cl)cc1CCNC(=O)N1CCCC(CO)C1 (stereo not given) | 2.242
76 | Cc1ccccc1CN(C)C(=O)CN1CCOC(Cn2cccn2)C1 (stereo not given) | 111
77 | O=C(CCn1cc(Cl)cn1)Nc1nncs1 | -12.52
78 | CCN(CC)CCNC(=O)c1nn(CC)cc1Cl | 13.81
79 | Cn1ccc(C(=O)N2CCC3(CC2)CC(Nc2cnccn2)CO3)n1 (stereo not given) | 103.2
80 | O=C(NCCC1CCCCO1)c1cc(COc2ccccc2F)[nH]n1 (stereo not given) | 0.1687
81 | N#Cc1ncn(CCC(=O)Nc2c(Cl)cccc2Cl)n1 | -3.932

Row | Structure (SMILES) | Percent Effect [%]
82 | CC(C)(C)NC(=O)C1CSCN1S(=O)(=O)c1ccc(F)cc1 (stereo not given) | 5.212
83 | CN(Cc1ccc(F)cc1)[C@@H]1CN(S(=O)(=O)N(C)C)C[C@H]1O | 124.5
84 | O=C(O)C(F)(F)F.O=C(O)C(F)(F)F.O=C(c1ccncc1)N1CCOC2(COCCN(c3cccnc3)C2)C1 (stereo not given) | -8.352
85 | CCn1nc(CC(C)C)cc1C(=O)NCc1c(C)cc(C)nc1OC | 140.7
86 | CC(C)n1c2ccccc2c2c1cc(C(=O)O)n2C(=O)N(C)C | 98.97
87 | CCc1nnc(CN2CCN(C(=O)c3cc4ccccc4[nH]3)CC2)o1 | 0.1099
88 | CNC(=O)C1CCCCN1C(=O)c1sc(-c2ccc(C)o2)nc1C (stereo not given) | 8.745
89 | COCCOC1CCN(C(=O)NCc2cc(C)oc2C)CC1 | 6.618
90 | CCN(CCSc1ccccc1)C(=O)c1cn([C@H]2CC[C@@H](N)CC2)nn1 | -3.362
91 | CC(=O)N1N=C(c2ccco2)OC1C(=O)NCC(C)C (stereo not given) | 108.9
92 | COc1ccc(-n2ccc(C(=O)N3CCC(C(N)=O)C3)n2)cc1 (stereo not given) | -0.5166
93 | CCS(=O)(=O)NCCCNC1CSCCc2ccccc21 (stereo not given) | 1.268
94 | CN(C)c1nc2c(c(NCc3cc(O)ncn3)n1)CCCC2 | 14.14
95 | O=C(CN1CCCC1Cn1cncn1)NCCOc1ccccc1 (stereo not given) | 108.3
96 | O=S(=O)(NCC(O)c1cccs1)c1ccccc1Cl (stereo not given) | 2.157
97 | COCC1CN(CC2CC2)Cc2nn(C)cc21.O=C(O)C(F)(F)F (stereo not given) | -11.2
98 | CC(C)(C)c1cc(NC(=O)CN(Cc2ccco2)Cc2cccs2)on1 | 15.1
99 | C[C@@H]1CN(Cc2cccnc2)C[C@]12CCN(CCN1CCCC1)C2=O.O=C(O)C(F)(F)F.O=C(O)C(F)(F)F.O=C(O)C(F)(F)F | 95.13
100 | O=S(=O)(C1CC1)N1CCOC2(CCCN(c3cccc(F)c3)C2)C1 (stereo not given) | 7.053
101 | CCc1noc(C)c1-c1nc(Cc2cccs2)nn1C1CCN(C)CC1 | -27.77
102 | N#CCCn1nc(C(F)(F)F)c2c1CCC2 | 109.3
103 | CCN(CC)CC1CN(Cc2ccco2)Cc2nccn2C1 (stereo not given) | 84.77
104 | CCc1nc(C)cc(N2CCCC(C(=O)c3ccc(OC)cc3C)C2)n1 (stereo not given) | -51.86
105 | CC(C)n1cnc(-c2nc(C(=O)N3CCCC3)c3ccccn23)c1 | -0.8191
